Source: the supplement of paper PMC7411054

Assays:
Conditions in all cases: treatment time: 24 h
[1] = system: WPMY1-CANX-COX4; test: lowest phenotypically active concentration; higher = less potent
Outline: (§1)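 Fifteen gene-edited A549, HepG2 and WPMY1 reporter lines (BFP segmentation plus GFP and RFP/FusionRed markers) were treated at 0.3, 1, 3 or 9 µM for 24 h, four wells each, then imaged live. Live-cell features per well were normalised to DMSO control wells. Deviation required ≥3 of 4 wells beyond the 95th percentile of DMSO Euclidean distances, and reproducibility required median replicate Pearson correlation above the 95th percentile of non-replicates. Phenotypic activity needed both criteria.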

[2] = system: WPMY1-GM130-SQSTM1; test: as above
Outline: as §1

[3] = system: A549-ACTB-RAB5A; test: phenotypically active (imaging signature differs from DMSO and reproducible) at any of 0.3-9 uM (binary (1 = active, 0 = inactive)); higher = active
Outline: as §1

[4] = system: A549-CANX-COX4; test: as above
Outline: as §1

[5] = system: A549-GM130-SQSTM1; test: as above
Outline: as §1

[6] = system: A549-TP53BP1-CLTA; test: as above
Outline: as §1

[7] = system: A549-TUBA1B-RELA; test: as above
Outline: as §1

[8] = system: HepG2-ACTB-RAB5A; test: as above
Outline: as §1

[9] = system: HepG2-CANX-COX4; test: as above
Outline: as §1

[10] = system: HepG2-GM130-SQSTM1; test: as above
Outline: as §1

[11] = system: HepG2-TP53BP1-CLTA; test: as above
Outline: as §1

[12] = system: HepG2-TUBA1B-RELA; test: as above
Outline: as §1

[13] = system: WPMY1-ACTB-RAB5A; test: as above
Outline: as §1

[14] = system: WPMY1-CANX-COX4; test: as above
Outline: as §1

[15] = system: WPMY1-GM130-SQSTM1; test: as above
Outline: as §1

[16] = system: WPMY1-TP53BP1-CLTA; test: as above
Outline: as §1

[17] = system: WPMY1-TUBA1B-RELA; test: as above
Outline: as §1

[18] = system: WPMY1-ACTB-RAB5A; test: lowest phenotypically active concentration; higher = less potent
Outline: as §1

[19] = system: HepG2-GM130-SQSTM1; test: as above
Outline: as §1

[20] = system: WPMY1-TP53BP1-CLTA; test: as above
Outline: as §1

SMILES	lowest phenotypically active concentration [1] [µM]	lowest phenotypically active concentration [2] [µM]	phenotypically active [3]	phenotypically active [4]	phenotypically active [5]	phenotypically active [6]	phenotypically active [7]	phenotypically active [8]	phenotypically active [9]	phenotypically active [10]	phenotypically active [11]	phenotypically active [12]	phenotypically active [13]	phenotypically active [14]	phenotypically active [15]	phenotypically active [16]	phenotypically active [17]	lowest phenotypically active concentration [18] [µM]	lowest phenotypically active concentration [19] [µM]	lowest phenotypically active concentration [20] [µM]
CCOC(=O)c1ccc(N2NC(=O)/C(=C/c3ccc([N+](=O)[O-])o3)C2=O)cc1	9	9	0 (inactive)	0 (inactive)	0 (inactive)	0 (inactive)	0 (inactive)	0 (inactive)	0 (inactive)	0 (inactive)	0 (inactive)	0 (inactive)	0 (inactive)	1 (active)	1 (active)	0 (inactive)	0 (inactive)			
COC(=O)C1=C(C)NC(C)=C(C(=O)OCCN(C)Cc2ccccc2)C1c1cccc([N+](=O)[O-])c1 (stereo not given) [nicardipine]		9	0 (inactive)	0 (inactive)	0 (inactive)	0 (inactive)	0 (inactive)	0 (inactive)	0 (inactive)	0 (inactive)	0 (inactive)	0 (inactive)	0 (inactive)	0 (inactive)	1 (active)	0 (inactive)	0 (inactive)			
CNC(=O)c1ccc(C)c(-n2c(C)cc(OCc3ccc(F)cc3F)c(Br)c2=O)c1			0 (inactive)	0 (inactive)	0 (inactive)	0 (inactive)	0 (inactive)	0 (inactive)	0 (inactive)	0 (inactive)	0 (inactive)	0 (inactive)	1 (active)	0 (inactive)	0 (inactive)	0 (inactive)	0 (inactive)	1		
NS(=O)(=O)C#Cc1ccccc1 [pifithrin-mu]		9	0 (inactive)	0 (inactive)	0 (inactive)	0 (inactive)	0 (inactive)	0 (inactive)	0 (inactive)	1 (active)	0 (inactive)	0 (inactive)	0 (inactive)	0 (inactive)	1 (active)	0 (inactive)	1 (active)		3	
Cc1ccc(C(=O)Oc2ccc(C(O)CNC(C)(C)C)cc2OC(=O)c2ccc(C)cc2)cc1 (stereo not given) [bitolterol]	9		0 (inactive)	0 (inactive)	0 (inactive)	0 (inactive)	0 (inactive)	0 (inactive)	0 (inactive)	0 (inactive)	0 (inactive)	0 (inactive)	0 (inactive)	1 (active)	0 (inactive)	0 (inactive)	0 (inactive)			
COc1ccc(Cn2ccc3ccc(C(=O)NO)cc32)cc1		3	0 (inactive)	0 (inactive)	0 (inactive)	0 (inactive)	0 (inactive)	0 (inactive)	0 (inactive)	0 (inactive)	0 (inactive)	0 (inactive)	0 (inactive)	0 (inactive)	1 (active)	0 (inactive)	0 (inactive)			
CC(C)[C@H](N)C(=O)OCC(CO)OCn1cnc2c(=O)[nH]c(N)nc21 (stereo not given in full) [valganciclovir]		1	0 (inactive)	0 (inactive)	0 (inactive)	0 (inactive)	0 (inactive)	0 (inactive)	0 (inactive)	0 (inactive)	0 (inactive)	0 (inactive)	0 (inactive)	0 (inactive)	1 (active)	0 (inactive)	0 (inactive)			
COc1ccnc(CS(=O)c2nc3cc(OC(F)F)ccc3[nH]2)c1OC (stereo not given) [pantoprazole]			0 (inactive)	0 (inactive)	0 (inactive)	0 (inactive)	0 (inactive)	0 (inactive)	0 (inactive)	0 (inactive)	0 (inactive)	0 (inactive)	1 (active)	0 (inactive)	0 (inactive)	0 (inactive)	0 (inactive)	≤ 0.3		
Cc1nc[nH]c1C1CCN(c2nc3cccc4c3n2CCC4=O)CC1			0 (inactive)	0 (inactive)	0 (inactive)	0 (inactive)	0 (inactive)	0 (inactive)	0 (inactive)	0 (inactive)	1 (active)	0 (inactive)	0 (inactive)	0 (inactive)	0 (inactive)	0 (inactive)	0 (inactive)			
O=c1cc(-c2ccc(O)cc2)oc2cc(O)cc(O)c12 [Apigenin]		9	0 (inactive)	0 (inactive)	0 (inactive)	0 (inactive)	0 (inactive)	0 (inactive)	0 (inactive)	1 (active)	1 (active)	1 (active)	0 (inactive)	0 (inactive)	1 (active)	1 (active)	1 (active)		9	3
Oc1cc(O)cc(/C=C/c2ccc(O)c(O)c2)c1 [Piceatannol]		3	0 (inactive)	0 (inactive)	0 (inactive)	0 (inactive)	0 (inactive)	0 (inactive)	0 (inactive)	0 (inactive)	0 (inactive)	0 (inactive)	1 (active)	0 (inactive)	1 (active)	0 (inactive)	1 (active)	9		
